In PubChem BioAssay AID1159580 (chemical genetic matrix, 2015):
The whole screen tested about 5,500 compounds, of which about 2,000 (36%) were called active. Not shown: some 18% with an inconclusive outcome. Rule as the data show it: active = normalized growth mostly below about 0.91 (no sharp cut-off); inconclusive = no clear call, values can overlap the other calls; inactive = mostly above about 0.92. The list shows a part of the results.

Experiment: chemical genetic growth profiling, strain panel (AID 1159580);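 also: tested at 20 µM; growth read once vehicle control cultures reached saturation at 30 °C; 1 = growth at the plate median or of vehicle wells; lower values mean less growth of the strain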
Conditions: S. cerevisiae deletion strains, growth OD

Measured: normalized growth

CC(=O)O[C@@H]1CC2C(C)(C)[C@@H](O)CC[C@]2(C)C2CC[C@@]3(C)[C@H](c4ccoc4)OC(=O)[C@H]4O[C@]43[C@@]21C (some centres not stated)
inactive: locus YAL021C, strain ccr4, hits give low values 1.02 | locus YAL026C, strain drs2, hits give low values 0.989 | locus YAL030W, strain snc1, hits give low values 0.996 | locus YBL061C, strain skt5, hits give low values 0.984 | locus YBR009C, strain hhf1, hits give low values 1 | locus YBR023C, strain chs3, hits give low values 0.991 | locus YBR171W, strain sec66, hits give low values 0.993 | locus YBR229C, strain ROT2, hits give low values 1.01 | locus YBR231C, strain swc5, hits give low values 0.995 | locus YBR279W, strain paf1, hits give low values 0.998 | locus YCL011C, strain gbp2, hits give low values 0.985 | locus YCL016C, strain dcc1, hits give low values 0.995 | locus YCL029C, strain bik1, hits give low values 0.997 | locus YCL061C, strain MRC1, hits give low values 0.994 | locus YCL069W, strain vba3, hits give low values 0.988 | locus YCR088W, strain abp1, hits give low values 0.988 | locus YDL005C, strain med2, hits give low values 0.988 | locus YDL035C, strain GPR1, hits give low values 0.967 | locus YDL040C, strain nat1, hits give low values 0.986 | locus YDL074C, strain BRE1, hits give low values 0.947 | locus YDL101C, strain DUN1, hits give low values 1.02 | locus YDL134C, strain PPH21, hits give low values 1 | locus YDL185W, strain tfp1, hits give low values 1 | locus YDL192W, strain arf1, hits give low values 0.964 | locus YDR001C, strain nth1, hits give low values 0.996 | locus YDR069C, strain doa4, hits give low values 1.01 | locus YDR101C, strain arx1, hits give low values 0.973 | locus YDR137W, strain rgp1, hits give low values 0.986 | locus YDR159W, strain sac3, hits give low values 0.964 | locus YDR162C, strain NBP2, hits give low values 0.987 | locus YDR195W, strain ref2 0.981 | locus YDR297W, strain sur2, hits give low values 1.01 | locus YDR318W, strain mcm21, hits give low values 0.99 | locus YDR334W, strain swr1, hits give low values 1.01 | locus YDR335W, strain msn5, hits give low values 0.995 | locus YDR388W, hits give low values 1.02 | locus YDR392W, strain spt3, hits give low values 0.968 | locus YDR502C, strain sam2, hits give low values 1 | locus YEL003W, strain gim4, hits give low values 0.987 | locus YEL037C, strain rad23, hits give low values 0.995 | locus YEL061C, strain CIN8 (second series), hits give low values 0.992 | locus YEL061C, strain CIN8, hits give low values 1 | locus YER015W, strain faa2, hits give low values 0.996 | locus YER016W, strain bim1, hits give low values 0.989 | locus YER110C, hits give low values 1.02 | locus YER111C, strain swi4, hits give low values 0.98 | locus YER155C, strain BEM2 (second series), hits give low values 1.01 | locus YER155C, strain BEM2, hits give low values 1.02 | locus YER167W, strain BCK2, hits give low values 0.996 | locus YFR010W, strain ubp6, hits give low values 0.993 | locus YGL078C, strain dbp3, hits give low values 1.02 | locus YGL086W, strain mad1, hits give low values 0.998 | locus YGL167C, strain pmr1, hits give low values 0.998 | locus YGL173C, strain kem1, hits give low values 0.998 | locus YGL227W, strain vid30, hits give low values 0.989 | locus YGL240W, strain doc1, hits give low values 0.966 | locus YGL248W, strain PDE1, hits give low values 1.01 | locus YGL253W, strain hxk2, hits give low values 0.95 | locus YGR135W, strain pre9, hits give low values 1.04 | locus YGR252W, strain gcn5, hits give low values 0.975 | locus YHR013C, strain ard1, hits give low values 0.988 | locus YHR027C, strain rpn1, hits give low values 0.983 | locus YHR030C, strain SLT2, hits give low values 1.01 | locus YHR079C, strain IRE1 (second series), hits give low values 1.01 | locus YHR079C, strain IRE1, hits give low values 1.02 | locus YHR094C, strain hxt1, hits give low values 1.01 | locus YHR129C, strain ARP1, hits give low values 1.01 | locus YHR142W, strain chs7, hits give low values 0.992 | locus YHR200W, strain rpn10, hits give low values 1.01 | locus YIL066C, strain RNR3, hits give low values 0.967 | locus YIL073C, strain SPO22, hits give low values 1.03 | locus YIL125W, strain kgd1, hits give low values 1.01 | locus YIR030C, strain dcg1, hits give low values 1 | locus YJL092W, strain hpr5, hits give low values 0.995 | locus YJL095W, strain BCK1 (second series), hits give low values 1.01 | locus YJL095W, strain BCK1, hits give low values 1.01 | locus YJL115W, strain asf1, hits give low values 0.997 | locus YJL129C, strain trk1, hits give low values 0.976 | locus YJL134W, strain LCB3, hits give low values 1.01 | locus YJL154C, strain vps35, hits give low values 0.994 | locus YJL164C, strain tpk1, hits give low values 1 | locus YJL166W, strain qcr8, hits give low values 0.988 | locus YJL168C, strain set2, hits give low values 1.01 | locus YJL187C, strain SWE1 (second series), hits give low values 1.02 | locus YJL187C, strain SWE1, hits give low values 0.991 | locus YJR043C, strain POL32, hits give low values 0.979 | locus YJR066W, strain TOR1, hits give low values 0.966 | locus YKL009W, strain mrt4, hits give low values 0.964 | locus YKL068W, hits give low values 1.01 | locus YKL085W, strain MDH1 (second series), hits give low values 1 | locus YKL085W, strain MDH1, hits give low values 1 | locus YKL160W, strain elf1, hits give low values 0.997 | locus YKR001C, strain vps1, hits give low values 1 | locus YKR026C, strain gcn3, hits give low values 1 | locus YKR091W, strain srl3, hits give low values 1 | locus YLL001W, strain dnm1, hits give low values 0.996 | locus YLL026W, hits give low values 0.997 | locus YLL041C, strain sdh2, hits give low values 0.997 | locus YLR027C, strain aat2, hits give low values 0.999 | locus YLR039C, strain RIC1, hits give low values 0.981 | locus YLR058C, strain SHM2, hits give low values 1 | locus YLR102C, strain apc9, hits give low values 1.01 | locus YLR113W, strain HOG1, hits give low values 0.968 | locus YLR221C, strain rsa3, hits give low values 0.987 | locus YLR258W, strain gsy2, hits give low values 1.01 | locus YLR262C, strain YPT6 (second series), hits give low values 0.967 | locus YLR262C, strain YPT6, hits give low values 0.974 | locus YLR268W, strain sec22, hits give low values 0.967 | locus YLR320W, strain mms22, hits give low values 0.989 | locus YLR330W, strain CHS5, hits give low values 0.999 | locus YLR342W, strain FKS1, hits give low values 0.992 | locus YLR357W, strain rsc2, hits give low values 1.03 | locus YLR370C, strain arc18, hits give low values 1.01 | locus YLR371W, strain rom2, hits give low values 1.03 | locus YLR384C, strain iki3, hits give low values 0.992 | locus YLR418C, strain cdc73, hits give low values 0.968 | locus YML016C, strain PPZ1, hits give low values 1.01 | locus YML032C, strain rad52, hits give low values 0.997 | locus YML120C, strain ndi1, hits give low values 1 | locus YML124C, strain tub3, hits give low values 1 | locus YMR058W, strain fet3, hits give low values 1.01 | locus YMR078C, strain ctf18, hits give low values 1.01 | locus YMR125W, strain sto1, hits give low values 1.02 | locus YMR129W, hits give low values 0.993 | locus YMR205C, strain PFK2, hits give low values 0.993 | locus YMR223W, strain ubp8, hits give low values 1.01 | locus YMR231W, strain pep5, hits give low values 0.959 | locus YMR307W, strain GAS1, hits give low values 0.953 | locus YNL067W, strain RPL9B, hits give low values 1.05 | locus YNL071W, strain lat1, hits give low values 0.993 | locus YNL153C, strain GIM3, hits give low values 1.04 | locus YNL183C, strain NPR1, hits give low values 0.976 | locus YNL209W, strain ssb2, hits give low values 0.992 | locus YNL233W, strain BNI4, hits give low values 1.01 | locus YNL248C, strain rpa49, hits give low values 0.995 | locus YNL250W, strain rad50, hits give low values 1.04 | locus YNL271C, strain bni1, hits give low values 0.999 | locus YNL298W, strain CLA4, hits give low values 0.991 | locus YNL307C, strain MCK1, hits give low values 1.01 | locus YNL322C, strain KRE1 (second series), hits give low values 0.989 | locus YNR049C, strain mso1, hits give low values 0.994 | locus YNR052C, strain pop2, hits give low values 1.02 | locus YOL006C, strain TOP1, hits give low values 0.891 | locus YOL012C, strain htz1 1.11 | locus YOL147C, strain pex11, hits give low values 0.996 | locus YOR001W, strain rrp6, hits give low values 0.981 | locus YOR061W, strain CKA2, hits give low values 0.985 | locus YOR069W, strain VPS5, hits give low values 1.01 | locus YOR070C, strain gyp1, hits give low values 0.988 | locus YOR080W, strain dia2, hits give low values 0.99 | locus YOR083W, strain WHI5, hits give low values 1 | locus YOR106W, strain vam3, hits give low values 0.984 | locus YOR136W, strain idh2, hits give low values 1 | locus YOR144C, strain elg1, hits give low values 1 | locus YOR184W, strain ser1, hits give low values 0.949 | locus YOR231W, strain MKK1, hits give low values 0.998 | locus YOR265W, strain rbl2, hits give low values 1 | locus YOR270C, strain vph1, hits give low values 0.912 | locus YOR290C, strain snf2, hits give low values 0.978 | locus YOR316C, strain cot1, hits give low values 1.01 | locus YPL051W, strain arl3, hits give low values 1.01 | locus YPL078C, strain atp4, hits give low values 0.991 | locus YPL106C, strain sse1, hits give low values 1.01 | locus YPL240C, strain hsp82, hits give low values 0.989 | locus YPL241C, strain CIN2, hits give low values 1 | locus YPL256C, strain CLN2, hits give low values 1.06 | locus YPR119W, strain clb2, hits give low values 1.02 | locus YPR141C, strain kar3, hits give low values 1.01 | locus YPR163C, strain tif3, hits give low values 1 | locus YPR167C, strain met16, hits give low values 1 | strain wtn01, hits give low values 0.976
active: locus YBR021W, strain FUR4, hits give low values 0.823
